Measurements as given in ChEMBL document CHEMBL4513146, “CO-ADD screening of Karazin Kharkiv National University (Ukraine) compounds”.
Entries with a potency or affinity are not part of this list.

Tests used:
Staphylococcus aureus = details: Concentration 32 ug.mL-1;; ASSAY_TEST Inhibition of Bacterial Growth; detection method Absorption (OD600); MEDIA CAMHB; plate type 384well; NBS; CORNING #3640; time 18 hr
Escherichia coli = details: Concentration 32 ug.mL-1;; ASSAY_TEST Inhibition of Bacterial Growth; detection method Absorption (OD600); MEDIA CAMHB; plate type 384well; NBS; CORNING #3640; time 18 hr

Row | SMILES | Inhibition (Staphylococcus aureus) [%] | Inhibition (Escherichia coli) [%]
1 | O=C(Cn1nc2ccc(-c3ccccc3)nn2c1=O)Nc1ccc(F)cc1 | 1.63 | -4.86
2 | O=C(Cn1nc2c3cc(-c4ccc(F)cc4)nn3ccn2c1=O)N1CCN(c2ccccc2F)CC1 | -6.33 | 3.42
3 | CCOC(=O)c1ccc(NC(=O)Cn2nc3ccc(S(=O)(=O)C(C)(C)C)nn3c2=O)cc1 | 5.05 | -4.95
4 | CC(C)c1nnc2c(=O)n(CC(=O)Nc3ccc(Cl)cc3)c3ccccc3n12 | 11.52 | 1.04
5 | N#Cc1cccc(Cn2nc3ccc(S(=O)(=O)N4CCCCCC4)cn3c2=O)c1 | 10.44 | -2.41
6 | COc1ccc(NC(=O)c2ccc3nn(CC(=O)Nc4ccccc4C(F)(F)F)c(=O)n3c2)cc1 | 9.89 | -3.73
7 | CCCCn1c(=O)c2sccc2n2c(SCc3cccc(C(F)(F)F)c3)nnc12 | -1.51 | -8.66
8 | COc1ccc2[nH]cc(C(=O)CSc3nnc4c(=O)n(-c5ccc(F)cc5)ccn34)c2c1 | 14.61 | -2.83
9 | CCC(Sc1nnc2c(=O)n(-c3ccccc3)ccn12)C(=O)Nc1ccc(OC)cc1OC (stereo not drawn) | 10.76 | 0.69
10 | COc1cc(NC(=O)C(C)Sc2nnc3c(=O)n(-c4ccc(F)cc4)ccn23)cc(OC)c1 (stereo not drawn) | 6.77 | -6.93
11 | COc1ccc(N(Cc2cc(F)cc(F)c2)S(=O)(=O)c2ccc3nnc(C)n3c2)cc1 | 12.66 | -2.53
12 | COc1cc(NC(=O)Cn2nc3c(Sc4cccc(F)c4)nccn3c2=O)cc(OC)c1 | 9.3 | -0.8
13 | CCOC(=O)c1ccc(NC(=O)Cn2nc3ccc(SC(C)(C)C)nn3c2=O)cc1 | -4.89 | -11.53
14 | COc1ccc(C(C)NC(=O)CCc2nnc3ccc(-c4ccc(C)c(C)c4)nn23)cc1OC (stereo not drawn) | 7.27 | -3.17
15 | Cc1ccc2c(c1)N(C(=O)Cn1nc3ccc(SCc4ccc(Cl)cc4)nn3c1=O)CCO2 | 2.18 | -5.63
16 | C=Cc1ccc(Cn2nc3c(=O)n(-c4ccc(C)c(C)c4)ccn3c2=O)cc1 | 0.4 | 3.59
17 | COC(=O)c1cccc(NC(=O)Cn2nc3ccc(-c4ccc(C)c(C)c4)nn3c2=O)c1 | 2.69 | -10.93
18 | CCCCOc1ccc(-c2cc3c4nnc(SCC(=O)Nc5cccc(C#N)c5)n4ccn3n2)cc1 | -7.95 | -7.05
19 | O=C(Cn1nc2c(Oc3ccc(Cl)cc3)nccn2c1=O)Nc1ccc2c(c1)OCO2 | 6.57 | -7
20 | COc1ccc(NC(=O)Cn2nc3ccc(-c4ccc(Cl)cc4)nn3c2=O)cc1 | 8.85 | -4.11
21 | COc1ccc(-c2cc3c4nnc(SCC(=O)NCc5cccc(OC)c5OC)n4ccn3n2)cc1 | 4.12 | -5.71
22 | O=c1c2nnc(SCc3ccccc3)n2ccn1-c1ccc(Br)cc1 | 12.69 | -3.8
23 | O=C(Cn1nc2ccc(SCc3ccc(Cl)cc3)nn2c1=O)Nc1ccccc1C(F)(F)F | 4.98 | -5.74
24 | CCOc1ccc(N(Cc2ccccc2)S(=O)(=O)c2ccc3nncn3c2)cc1 | -0.89 | -1.41
25 | COC(=O)c1ccc(Cn2nc3ccc(S(=O)(=O)N4CCCCCC4)cn3c2=O)o1 | -11.6 | -1.2

Row | SMILES | Inhibition (Staphylococcus aureus) [%] | Inhibition (Escherichia coli) [%]
26 | COc1ccc(-c2cc3c4nn(CC(=O)Nc5ccc(C)cc5)c(=O)n4ccn3n2)cc1 | -0.62 | 1.25
27 | COc1cccc(CN(c2cc(F)cc(F)c2)S(=O)(=O)c2ccc3nnc(C)n3c2)c1 | 7.94 | -9.84
28 | COC(=O)c1ccc(NC(=O)Cn2nc3c4cc(-c5ccc(OC)cc5)nn4ccn3c2=O)cc1 | 11.91 | 3.86
29 | CCOc1ccc(NC(=O)Cn2nc3c(SCc4ccc(Cl)cc4)nccn3c2=O)cc1 | -1.92 | -9.96
30 | CC(C)Cn1c(=O)c2sccc2n2c(=O)n(Cc3ccc(Cl)cc3)nc12 | -2.34 | 0.89
31 | Cc1cc(C)cc(NC(=O)CSc2nnc3c(=O)n(-c4ccc(Br)cc4)ccn23)c1 | 9.26 | -3.09
32 | CCc1ccc(N(Cc2ccccc2C)S(=O)(=O)c2cccn3c(CC)nnc23)cc1 | 11.1 | -3.02
33 | CCN(C(=O)Cn1nc2nc(Nc3ccc(F)cc3)ccn2c1=O)c1ccccc1 | 12.68 | -3.17
34 | CCOc1ccc(NC(=O)Cn2nc3c4cc(-c5ccc(C)cc5)nn4ccn3c2=O)cc1 | 9.82 | 2.19
35 | O=C(Cn1nc2ccc(SCc3ccc(Cl)cc3)nn2c1=O)Nc1ccc(F)c(F)c1 | -1.34 | -2.62
36 | CCOc1ccc(NC(=O)Cn2nc3c(N4CCCC4)nccn3c2=O)cc1 | 0.84 | -1.53
37 | Cc1ccc(NC(=O)Cn2nc3c(SC4CCCCC4)nccn3c2=O)cc1 | 10.51 | -0.3
38 | CCOc1ccc(-n2ccn3c(SCC(=O)c4ccc(C)cc4)nnc3c2=O)cc1 | 16.97 | -1.19
39 | CCc1nnc2c(S(=O)(=O)N(Cc3ccccc3C)c3ccc(Cl)cc3)cccn12 | -22.93 | -4.88
40 | CCOC(=O)c1cccc(NC(=O)Cn2nc3c4cc(-c5ccc(C)c(C)c5)nn4ccn3c2=O)c1 | -12.42 | -16.13
41 | Cc1ccc(Oc2nccn3c(=O)n(CC(=O)Nc4ccc(C)cc4Cl)nc23)cc1 | 6.09 | 0.24
42 | COc1ccc(C)cc1NC(=O)Cn1nc2c3cc(-c4ccc(Cl)cc4)nn3ccn2c1=O | 8.09 | 3.41
43 | CSc1cccc(NC(=O)Cn2nc3ccc(-c4ccc(C)c(C)c4)nn3c2=O)c1 | -11.35 | -14.99
44 | COc1cccc(-n2ccn3c(SCC(=O)c4ccc(OC)c(OC)c4)nnc3c2=O)c1 | 10.14 | 2.93
45 | COC(=O)c1ccc(NC(=O)Cn2nc3ccc(Sc4ccc(C)cc4)nn3c2=O)cc1 | 10.91 | -1.06
46 | Cc1ccc(CN(c2ccccc2)S(=O)(=O)c2ccc3nncn3c2)cc1 | 12.66 | -4.44
47 | CCOC(=O)c1ccc(NC(=O)Cn2nc3ccc(SCc4ccc(Cl)cc4)nn3c2=O)cc1 | -0.24 | -11.17
48 | COc1ccc(NC(=O)Cn2c(=O)c3nnc(C(C)C)n3c3ccccc32)cc1 | 4.5 | -6.7
49 | O=C(CCc1nnc2c3cc(-c4ccc(Cl)cc4)nn3ccn12)N1CCN(c2ccccn2)CC1 | 5.65 | -0.84
